Source: PubChem BioAssay (NCATS)
Several values for one entry are separate records, joined by “and”; a condition that tells them apart may be missing. Equal entries are not always repeated. A number with no mark means an inactive call. Inconclusive results are not listed. Where a call stands in place of a potency, no number is given. Activity calls are given as the source filed them. Unless noted, calls come from the whole dose curve; as a rule, active = well fitted curve in the direction sought with a large enough effect; inconclusive = small, poorly fitted or top-dose-only effect, or another doubt; inactive = no such curve, though single readings can be large; an effect the other way counts as inactive or inconclusive.

How the values were obtained:
[1] = Cell Viability - BJ (AID 421; calls by dose curve;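 note: potency is the fitted concentration of half-maximal effect; cells exposed to compound for 40 hours at 37 °C before readout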); conditions: BJ fibroblast viability, qHTS
Summary of the method: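 Cytotoxicity in human BJ foreskin fibroblasts is scored as loss of cellular ATP after a 40-hour exposure, measured by luciferase luminescence. Controls are DMSO and 100 uM tamoxifen.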

[2] = Cell Viability - Jurkat (AID 426;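 active = dose-dependent loss of cell ATP signal giving a full or clear fitted curve, ranked by lower potency value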;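 note: potency is the fitted concentration of half-maximal effect; cells exposed to compound for 40 hours at 37 °C before ATP read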); conditions: qHTS
Summary of the method: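 Seed 5000 Jurkat E6-1 cells/well; add compound; incubate 40 hr at 37 °C; add CellTiter-Glo; wait 20 min at room temperature; read luminescence. Fit concentration-response with Hill equation for AC50.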

[3] = Cell Viability - Hek293 (AID 427;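 active = compounds whose dose-response curve shows a full or clear partial loss of cell viability, called from curve shape rather than a numeric limit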;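 note: potency is the fitted concentration of half-maximal effect; cells exposed to compound for 40 hours at 37 °C before reading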); conditions: qHTS
Summary of the method: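 qHTS, human embryonic kidney (adenovirus-transformed) cells; 40 hr cpd, 37 °C; CellTiter-Glo ATP luminescence. Norm: DMSO = 0, 100 uM tamoxifen = 100% inhibition. Hill-fit AC50.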

[4] = Cell Viability - HepG2 (AID 433; calls by dose curve;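 note: potency is the fitted concentration of half-maximal effect; potency for ATP loss meaning cytotoxicity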); conditions: qHTS
Summary of the method: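 Cytotoxicity is scored as loss of intracellular ATP in HepG2 cells exposed to compounds for 40 h. Concentration-response curves, normalized to DMSO and 100 uM tamoxifen, give AC50 values.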

[5] = Cell Viability - MRC5 (AID 434; calls by dose curve;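 note: potency is the fitted concentration of half-maximal effect; cells exposed to compound for 40 hours at 37 °C; potency reflects cytotoxicity seen as loss of intracellular ATP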); conditions: MRC5 lung fibroblast viability, qHTS
Summary of the method: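 qHTS cytotoxicity in human lung fibroblast MRC5 cells; 40 hr treatment, 37 °C; cellular ATP by luciferase luminescence; DMSO = 0%, 100 uM tamoxifen = 100% inhibition; Hill-fit AC50.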

[6] = Cell Viability - SK-N-SH (AID 435; calls by dose curve;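 note: potency is the fitted concentration of half-maximal effect; compound exposure lasted 40 h at 37 °C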); conditions: SK-N-SH neuroblastoma cell viability qHTS
Summary of the method: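 Cells seeded at 1500 per well and incubated 5 hr at 37 °C. Compound added, then 40 hr at 37 °C. CellTiter-Glo added, 20 min at room temperature, luminescence read.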

[7] = Cell Viability - HUV-EC-C (AID 542); conditions: HUV-EC-C endothelial cell viability, qHTS; series mostly up to 92.2 µM; note: nearly all actives have a fitted effect of over 35% in size
Summary of the method: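 Decrease in cellular ATP, quantified by luciferase luminescence, reflects toxicity in normal human vascular endothelial HUV-EC-C cells given compound for 40 hr in complete culture medium. Values are AC50s from concentration-response curves.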

[8] = Cellular Toxicity (caspase-3) HepG2 (AID 654); conditions: HepG2 caspase-3 activation, luminescence, 0% = DMSO only, 100% = tamoxifen; series mostly up to 92.2 µM;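 note: cells exposed to compound for 16 hours before reading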
Summary of the method: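 qHTS, HepG2, 1500 cells/well, complete medium; cpd 16 h 37 °C; Caspase-Glo 3/7, 20 min RT; lum. Norm: DMSO vs 100 uM tamoxifen; AC50 Hill fit.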

[9] = Cellular Toxicity (caspase-3) HUV-EC-C (AID 656); conditions: HUV-EC-C cells, caspase-3 activation (apoptosis), vehicle = 0, 100 µM tamoxifen = 100%; series mostly up to 92.2 µM
Summary of the method: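 Read-out: luminescence proportional to caspase 3/7 activity, measured 20 min after adding Caspase-Glo 3/7 reagent. Cells (HUV-EC-C) had received compound for 16 hr at 37°C. Increases relative to DMSO and 100 uM tamoxifen gave concentration-response AC50 values.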

[10] = Cellular Toxicity (caspase-3) BJ (AID 658); conditions: BJ fibroblasts, luminescence, normalized: DMSO 0%, staurosporine 100%; series mostly up to 91.7 µM
Summary of the method: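 Readout: Caspase-Glo 3/7 luminescence increase in BJ cells after 16 hr treatment at 37 °C. Staurosporine and tamoxifen served as positive controls; AC50 values came from Hill modelling of data normalized to DMSO and 10 uM staurosporine.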

[11] = Cellular Toxicity (caspase-3) Mesangial (AID 660); conditions: mesangial cells, normalized: DMSO 0%, 100 µM tamoxifen 100%; series mostly up to 91.7 µM;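 note: cells exposed to compound for 16 h before the caspase read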
Summary of the method: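 Concentration-response qHTS: compound-induced rise in caspase 3/7 luminescence in human mesangial cells after 16 h, normalized to DMSO and 100 uM tamoxifen controls.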

[12] = Cellular Toxicity (caspase-3) SK-N-SH (AID 661); conditions: SK-N-SH caspase-3 activation, qHTS; series mostly up to 91.7 µM
Summary of the method: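 Caspase 3/7 activation is measured as a luminescence increase from aminoluciferin released by substrate cleavage in SK-N-SH cells after 16 hr compound treatment; values are AC50 from concentration-response curves.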

[13] = Cellular Toxicity (caspase-3) H-4-II-E (AID 663); conditions: H-4-II-E rat hepatoma; Potency: caspase-3 activation; series mostly up to 92.2 µM;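 note: cells exposed to compound for 16 hr before readout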
Summary of the method: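 Apoptosis induction is scored as increased luminescence from caspase 3/7 substrate cleavage in rat hepatoma H-4-II-E cells exposed to compound for 16 hr. Activity is scaled between DMSO and 100 uM tamoxifen.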

[14] = Cellular Toxicity (caspase-3) N2a (AID 665); conditions: N2a cells, luminescence, normalized: DMSO 0%, 10 µM staurosporine 100%; series mostly up to 92.2 µM;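 note: compound exposure lasted 16 h at 37 °C before readout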
Summary of the method: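 Plated mouse neuroblastoma N2a cells received titrated compounds for 16 h in complete medium. Caspase activity was then detected with a peptide-aminoluciferin luminescent reagent.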

[15] = Cell Viability - LYMP1-002 - Assay at 16 hr (AID 948); conditions: LYMP1-002 lymphoblastoid cell viability; series mostly up to 92.2 µM
Summary of the method: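 Acute cytotoxicity is scored as a concentration-dependent fall in intracellular ATP in a human lymphoblastoid line (LYMP1-002) after 16 hr compound exposure at 37 C, measured by luciferase luminescence.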

[16] = MultiTox-Fluor Cytotoxicity Assay - LYMP1-003 - Dead Cells (AID 961); conditions: LYMP1-003 lymphoblastoid cells, dead-cell protease fluorescence; series mostly up to 92.2 µM;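 note: cells exposed to compound for 16 h at 37 °C; nearly all actives have a fitted effect of over 70% in size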
Summary of the method: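 LYMP1-003 lymphoblastoid, 2500 cells/well, 5 hr settle then 16 hr cpd at 37 C; MultiTox-Fluor reagent 60 min RT; Ex/Em 485/520 dead-cell signal; norm. DMSO = 0%, 15 uM tetraoctylammonium bromide = 100%; Hill AC50.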

[17] = Cell Viability - LYMP2-023 (AID 975); conditions: LYMP2-023 lymphoblastoid cell viability; series mostly up to 92.2 µM;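 note: cellular ATP measured by luciferase luminescence as viability proxy; cells exposed to compound for 24 hours at 37 °C; nearly all actives have a fitted effect of over 55% in size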
Summary of the method: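 Concentration-dependent drop in intracellular ATP measures acute cytotoxicity in a human lymphoblastoid line treated for 24 hours in complete culture medium. AC50 values are taken from Hill-equation fits of qHTS data.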

[18] = Cell Viability - LYMP2-008 (AID 980); conditions: LYMP2-008 lymphoblastoid cell viability, qHTS; series mostly up to 92.2 µM; note: nearly all actives have a fitted effect of over 60% in size; note: potency is the fitted concentration of half-maximal effect
Summary of the method: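 Acute cytotoxicity is scored as concentration-dependent loss of cellular ATP in a human lymphoblastoid line after 24 hr treatment at 37 C. ATP is quantified by luciferase luminescence.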

[19] = qHTS Assay for Identification of Small Molecule Inducers of Hypoxia Response (AID 2120; active = well fitted curve in the direction sought with a large enough effect in the signal ratio, with a control signal flat, not every such curve was filed as active; the % refers to the signal ratio); conditions: hypoxia response reporter cells, beta-lactamase ratio readout; series mostly up to 104 µM
Summary of the method: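 Induction of beta-lactamase reporter activity was measured in CellSensor HRE-bla ME-180 cells after 17 h compound treatment at 37 degrees C, using CCF4 substrate and the 460nm/530nm emission ratio to derive AC50 values.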

[20] = qHTS assay for cell viability of HEK293 cells (AID 743288); conditions: ATP luminescence (CellTiter-Glo), 18 h, active compounds read low; note: nearly all actives have a fitted effect of over 50% in size
Summary of the method: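 The Tox21 protocol used parental HEK293 cells treated for 18 h at 37 C with compounds delivered by pintool; ATP-coupled luminescence after 30 min at room temperature gave viability.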

SMILES	Potency [1] [µM]	Potency [2]	Potency [3] [µM]	Potency [4] [µM]	Potency [5] [µM]	Potency [6] [µM]	Potency [7]	outcome [8]	outcome [9]	outcome [10]	outcome [11]	Potency [12]	Potency [13]	outcome [14]	outcome [15]	Potency [16]	Potency [17]	Potency [18]	Potency [19]	max response [20]
CCCCCc1cc(O)cc(O)c1	> 92	> 92 µM	> 92	> 92	> 92	> 92	inactive	inactive	inactive	inactive	inactive	inactive	inactive	inactive	inactive	inactive	inactive	inactive	inactive	-5.2%
Cc1ccc([N+](=O)[O-])cc1	> 92	> 92 µM	> 92	> 92	> 92	> 92	inactive	inactive	inactive	inactive	inactive	inactive	inactive	inactive	inactive	inactive	inactive	inactive	inactive	0.535%
Cc1ccc2c(C)cccc2c1	> 92	> 92 µM	> 92	> 92	> 92	> 92	inactive	inactive	inactive	inactive	inactive	inactive	inactive	inactive	inactive	inactive	inactive	inactive	inactive	11.2%
Nc1ccc(-c2ccccc2)cc1	> 92	> 92 µM	> 92	> 92	> 92	> 92	inactive	inactive	inactive	inactive	inactive	inactive	inactive	inactive	inactive	inactive	inactive	inactive	inactive	-6.92%
N#CCc1ccccc1	> 92	> 92 µM	> 92	> 92	> 92	> 92	inactive	inactive	inactive	inactive	inactive	inactive	inactive	inactive	inactive	inactive	inactive	inactive	inactive	-1.92%
S=c1[nH]c2ccccc2[nH]1	> 92	> 92 µM	> 92	> 92	> 92	> 92	inactive	inactive	inactive	inactive	inactive	inactive	inactive	inactive	inactive	inactive	inactive	inactive	inactive	7.64%
Nc1cccc2ccccc12	> 92	33 µM (active)	> 92	> 92	> 92	> 92	inactive	inactive	inactive	inactive	inactive	inactive	inactive	inactive	inactive	inactive	inactive	39.8 µM (active)	inactive	-0.157%
CCCCCCCCCCCCCl	> 92	> 92 µM	> 92	> 92	> 92	> 92	inactive	inactive	inactive	inactive	inactive	inactive	inactive	inactive	inactive	inactive	inactive	inactive	inactive	-0.903%
C1CC2OC2CC1C1CO1 (stereo not given)	> 92	> 92 µM	> 92	> 92	> 92	> 92	inactive	inactive	inactive	inactive	inactive	inactive	inactive	inactive	inactive	inactive	inactive	inactive	inactive	-9.23% and -6.84%
FC(Cl)(Cl)Cl	> 92	> 92 µM	> 92	> 92	> 92	> 92	inactive	inactive	inactive	inactive	inactive	inactive	inactive	inactive	inactive	inactive	inactive	inactive	inactive	-1.1%
ClC=CCl	> 92	> 92 µM	> 92	> 92	> 92	> 92	inactive	inactive	inactive	inactive	inactive	inactive	inactive	inactive	inactive	inactive	inactive	inactive	inactive	-11.1%
